# Screens (PubChem)
# TTR transcr act = TTR transcription activators in neuroblastoma reporter cells, primary screen, cell-based, luminescence, SH-SY5Y, TTR promoter Gaussia luciferase | 100% = recombinant luciferase protein wells | activation, % at 16.7 µM | 92,000 tested, 1.3% active | AID 1117267, 2014;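 active = activation above the mean of all tested compounds plus 3 SD, cut at about 9.5% in these data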;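 note: cells exposed to compounds for one day before reading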
# HuH7 TTR inh = TTR promoter reporter inhibitors in hepatoma cells, counter-screen for TTR transcription activator project, cell-based, luminescence, HuH7 hepatoma; shares compounds with TTR transcr act; 1,100 tested, 4% active; HuH7 TTR promoter-Gaussia luciferase reporter; inhibition, % at 16.7 µM;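 active = average inhibition above the solvent-only control wells' mean plus 3 SD, cut at about 15% in these data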;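 note: inhibitors lower well luminescence so higher value means more inhibition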
# TTR up confirm = TTR transcription activators, retest, confirmation, cell-based, luminescence, SH-SY5Y, triplicate; SHSY5Y TTR promoter Gaussia luciferase; 100% = purified Lucia enzyme wells, no cells; shares compounds with TTR transcr act; 1,100 tested, under 10 active; activation, % at 16.7 µM;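 active = mean activation above a set limit taken from the earlier primary screen, cut at about 11% in these data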
# Numbers stand for hits; – = inactive. Only a selection was taken, and hits are over-represented in it overall.
SMILES,TTR transcr act,others
COc1cc(CNCC(O)c2ccccc2)ccc1OCc1ccc(Cl)nc1 (stereo not given),11,HuH7 TTR inh=–;TTR up confirm=–
CCOC(=O)c1c(C)n(C)c2ccc(OCCN(C)C)cc12,–,
Cc1cccc(NC(=S)N2CCN(c3ccccn3)CC2)c1,–,
O=[N+]([O-])c1ccc(-c2cn3c(n2)CCC3)cc1,–,
Cn1ccsc1=NC(=O)c1ccccc1OC(F)F,–,
CC1CC(C)CN(S(=O)(=O)c2cccc3nsnc23)C1 (stereo not given),–,
c1coc(CSc2ncnc3c2oc2ccccc23)c1,–,
COc1ccc(C(=O)NCC(=O)OCC(=O)NCc2ccc3c(c2)OCO3)cc1,–,
CC(C)(C)S(=O)N1Cc2cc(CO)cc(-c3ccccc3)c2[C@H]1CCO (stereo not given in full),–,
C[C@H]1CN([C@@H](C)CO)C(=O)Cc2cc(NC(=O)Nc3ccccc3)ccc2O[C@H]1CN(C)Cc1ccccc1,–,
Fc1ccccc1CNCc1ccc2c(c1)OCO2,–,
CC(=O)NC1CCCCN(C(C)C)C1=O (stereo not given),–,
CC1(C(=O)NC2CCCC2)CCC(=O)N1C1CCN(Cc2ccccc2)CC1 (stereo not given),–,
O=C(c1ccc(C(F)(F)F)cc1)N1CCC(=O)N([C@H](COCc2ccc(Cl)cc2)Cc2ccccc2)CC1,–,
CCCCC1CCC(c2nc(-c3cccnc3)no2)CC1 (stereo not given),13.5,HuH7 TTR inh=–;TTR up confirm=–
CCOC(=O)[C@@]12CCCC=C1N(CCc1ccc(Cl)cc1)C(=O)[C@H]2CC(=O)NCc1ccc(C)o1,–,
CCOC(=O)CCCNC(=O)OC1CC2CC1[C@H]1CCCCN1[C@H]2C (stereo not given in full),–,
Cc1cc(C)cc(-n2ncc3c2CCCC3NC(=O)c2cc(C)[nH]n2)c1 (stereo not given),–,
Cc1cccc(C(=O)N[C@H]2CC[C@@]34CCCN3C(=O)CCC[C@H]4[C@H]2C)c1,–,
COC(=O)CSc1ccccc1C(=O)OC,19.1,HuH7 TTR inh=–;TTR up confirm=–
C#CCN1CC(N(C)CCO)CS1(=O)=O (stereo not given),–,
COc1ccc(NC(=O)N(C)C[C@H]2Oc3ccc(NC(=O)Cn4cnnn4)cc3C(=O)N([C@H](C)CO)C[C@@H]2C)cc1,–,
Clc1cc2nc3ccccn3c2cc1Cl,13,HuH7 TTR inh=–;TTR up confirm=–
COc1ncnc2c1ncn2CCCNC1CCN(Cc2ccccc2)CC1,–,
O=C(c1cccc(N2C(=O)C3CC=CCC3C2=O)c1)N1CCCc2ccccc21 (stereo not given),–,
SMILES,TTR transcr act,others
O=C(OCc1ccccc1)c1cn(-c2ccccc2)nc1-c1ccncc1,17.8,HuH7 TTR inh=–;TTR up confirm=–
COc1ccc(CN2C(=O)COc3ccccc3C2c2nnnn2C2CCCCC2)cc1 (stereo not given),–,
COC(=O)[C@H]1C[C@]2(C/C=C(\C)CCC=C(C)C)c3ccccc3N[C@H]2N1,–,
C[C@H]1CCC(=O)N([C@H](COc2ccccc2)Cc2ccccc2)CC1,13.6,HuH7 TTR inh=–;TTR up confirm=–
Cc1c(OCC(=O)C(C)(C)C)ccc2c3c(c(=O)oc12)CCCC3,–,
COC(=O)CN(C#N)c1nc(N(C)C)nc(N(C)C)n1,13.3,HuH7 TTR inh=–;TTR up confirm=–
COc1cc(C2NC(=O)NC(C)=C2C(=O)OCC2CCCCC2)cc(Cl)c1O (stereo not given),–,
CN1C(=O)NC(=O)C1c1ccccc1 (stereo not given),–,
COc1ccc(C(=O)O)c(O)c1,–,
CCN(C(=O)[C@@H](C)[C@@H](O)c1ccc(Cl)cc1)c1ccccc1,–,
CSCC[C@H](NC(=O)[C@@H]1Cc2ccccc2CN1)C(=O)Nc1ccc2c(c1)OCO2,–,
N/C(CCN1CCOCC1)=N/O,10,HuH7 TTR inh=–;TTR up confirm=–
COC(=O)C(CC(C)C)NC(=O)/C=C/c1ccccc1Cl (stereo not given),–,
Cc1ccccc1CN1CCCCC(NC(=O)c2ccccc2C(F)(F)F)C1=O (stereo not given),–,
C=C(C)c1nc(Oc2ccccc2)nc(Oc2ccccc2)n1,–,
CCNc1nc(NC(C)CC)nc(Oc2ccc(OCC)nn2)n1 (stereo not given),13,HuH7 TTR inh=–;TTR up confirm=–
CCOc1ccc(-c2cc(C(=O)OC)nc3c2c(=O)n(C)c(=O)n3C)cc1,–,
CCC(C#Cc1ccccc1)NCc1ccc(OC)cc1OC (stereo not given),–,
CC(C)n1nnnc1-c1cccc(Cl)c1,12,HuH7 TTR inh=–;TTR up confirm=–
